High-throughput results as filed in PubChem.
In the library only some 4% were active in any assay of this set; here they are far more common.
D1 potentiator: Potentiators of Human D1 Dopamine Receptor: qHTS. D(1A) dopamine receptor (Homo sapiens), P21728. HEK293 TREx D1 cells, calcium flux, dopamine EC20 potentiation. potentiation, % at 10 µM. 360,000 compounds, 0.036% hits; in the data active = potentiation above about 30%; also: 0% is about no effect
Glioma ERSR ind: qHTS for Inducers of the Endoplasmic Reticulum Stress Response (ERSR) in Human Glioma: qHTS; U87-MG GRP78 promoter luciferase reporter, 16 h; Potency, µM, without a hit: top-dose activation, hits mostly activators; 420,000 compounds, 0.02% hits; active = well fitted activation curve with a large enough effect; also: potency is read from the fitted curve at half-maximal effect; series mostly up to about 76 µM; % of control where 0% means no effect; nearly all actives have a fitted effect of over 35% in size
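Stably transfected U87-MG human glioma cells carrying a GRP78-based luminescent sensor were seeded at 1000 cells/well, pin-dosed with compounds and incubated 16 h. Luciferase reagent was then added, and end-point luminescence was read after 10 min at room temperature.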
D1 agonist: Allosteric Agonists of the Human D1 Dopamine Receptor: qHTS; D(1A) dopamine receptor (Homo sapiens), P21728; HEK293 T-REx D1 cells, calcium flux, agonist mode; activation, % at 2 µM; 360,000 compounds, 1% hits; AID 504660, 2011; also: 0% is about no effect
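Inducible HEK293 T-REx D1 cells, force-coupled to calcium signalling, were plated at 4000 cells/well with tetracycline and held overnight at 30 C. After no-wash calcium dye loading, compound-evoked calcium rise over 180 s flagged agonists.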
D1 antag: Antagonist of Human D 1 Dopamine Receptor: qHTS. D(1A) dopamine receptor (Homo sapiens), P21728. HEK293 TREx D1 cells, calcium flux, dopamine EC80; stronger effect = lower value. activity change, negative = inhibition, % at 10 µM. 360,000 compounds, 3.2% hits; in the data active = activity change below about -30%; also: % is scaled to controls: 0 for no effect and ±100 for the full control effect
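Tetracycline-induced HEK293 T-REx cells with force-coupled D1 receptor were loaded with a no-wash calcium dye. Compound was added after a 10 s baseline and read kinetically for 180 s; EC80 dopamine was then added and calcium flux followed another 180 s.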
TRHR ag: qHTS for Small Molecule Agonists and Allosteric Enhancers of Human TRH Receptor: Primary Screen for Agonists; TRHR cells, calcium flux fluo-8, FDSS agonist mode; activation, % at 2 µM; 360,000 compounds, 0.18% hits; AID 493084, 2011; also: 0% is about no effect
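Fluo-8-loaded TRHR cells; 10 s baseline, compound added, kinetic Ca2+ fluorescence read 1/s, agonist mode.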
TRHR enhancer: qHTS for Small Molecule Agonists and Allosteric Enhancers of Human TRH Receptor: Primary Screen for Enhancers. Thyrotropin-releasing hormone receptor (Homo sapiens), P34981. TRHR cells, fluo-8 calcium fluorescence, EC20 TRH enhancement. enhancement, % at 2 µM. 360,000 compounds, 0.66% hits; in the data active = enhancement above about 30%; also: 0% is about no effect
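TRHR-expressing cells loaded with fluo-8 calcium dye were read kinetically (ex 480/em 530) during compound addition, then stimulated with an EC20 of TRH (10 nM final). Enhancement of the Gq-mediated intracellular calcium response was scored.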
Active calls of the source: *; . = no result given; ! = not active in a repeat. Rule as the data show it, unless noted: active = activation above about 30%; inactive = the rest.

SMILES	D1 potentiator	Glioma ERSR ind	D1 agonist	D1 antag	TRHR ag	TRHR enhancer
O=C(Nc1ccccc1)c1cccc(S(=O)(=O)Nc2cccc(F)c2)c1	-1	3%	16	-40*	0	-7
COc1cccc(NC(=O)CSc2c(C)cnc3c2c(=O)n(C)c(=O)n3C)c1	-1	-5%	-5	.	0	4
CC1(c2ccccc2)NC(=O)N(CC(=O)Nc2ccccc2C(=O)N2CCCCC2)C1=O (configuration not stated)	-6	-3%	-1	10	0	3
C=CCn1c(SCC(=O)N(CC)CC)nc(O)cc1=O	1	-4%	3	-2	0	0
O=C(O)c1ccccc1-c1nnc2c(Cl)cc(C(F)(F)F)cn12	-3	-2%	1	-38*	1	7
Cc1onc(-c2ccccc2)c1C(=O)Nc1ccc(S(=O)(=O)Nc2nccs2)cc1	-4	-3%	1	-40*	0	-4
CC(=O)NC(=S)Nc1ccc(S(=O)(=O)N2CCOCC2)cc1	-4	0%	1	-8	0	32*
OC(CN1CCCCC1)CN1CCCCC1	-2	0%	3	4	0	11
N#Cc1nc(Nc2cc(F)cc(F)c2)c2ncn(C3CCCC3)c2n1	3	.	3	1	1	2
Cc1cnc(CNC(=O)CC2C(=O)NCCN2Cc2cccc(F)c2F)cn1 (configuration not stated)	-3	9%	7	-3	1	0
Cc1cc(C)cc(NC(=O)N2CCCN(c3c(Cl)cncc3Cl)CC2)c1	-4	0%	0	-33*	0	-7
CCOCCCn1c(SCC(=O)Nc2cccc(OC)c2)nc2ccccc2c1=O	-3	-1%	1	-46*!	-1	-7
COc1ccc(N2CCN(C(=O)c3cnc(SC)nc3C)CC2)cc1	-1	-4%	0	-63*	0	-1
CCCCn1c(N)c(N(CC)C(=O)C2CCC2)c(=O)[nH]c1=O	.	-3%	2	0	0	8
O=C(NCCc1ccccc1)C(=O)NCC(c1cccnc1)N1CCN(c2ccc(F)cc2)CC1 (configuration not stated)	1	-3%	33*	4	-1	1
